The record followed here is the OligoGym collection.
Further: reference of the scale not given here.

The first experiment addresses IL10. The experiment is described as follows: pooled miR-30 sensor sort-seq; sequence = guide strand. The following applies: shRNA.
AACAACAAGTTGTCCAGCTGAT showed a sensor-assay potency score (higher = more potent) of 0.182.

Turning to TTGATGAAGATGTCAAACTCAC, the sensor-assay potency score (higher = more potent) was -0.225.

In turn, TTTAACAACAAGTTGTCCAGCT came in with a sensor-assay potency score (higher = more potent) of 0.786.

For ATCTCGGAGATCTCGAAGCATG, the sensor-assay potency score (higher = more potent) was -1.73.

Consider TTGCTCTTGTTTTCACAGGGAA, for which the sensor-assay potency score (higher = more potent) is -0.544.

As to TAGGCTTCTATGTAGTTGATGA, the sensor-assay potency score (higher = more potent) is -0.258.

The sequence TGAAAGAAAGTCTTCACTCTGC came in with a sensor-assay potency score (higher = more potent) of 0.368.

The target in a further experiment is IL12RB2. The description is as above. The settings on record: shRNA.
With TTTTGCTTTAATCAACAGCCAC, the sensor-assay potency score (higher = more potent) is -1.02.

As to TTGTACAGGATTAACTTGTTAC, the sensor-assay potency score (higher = more potent) is -0.744.

As to TTAGCTGTAGAGTATACTCAGT, the sensor-assay potency score (higher = more potent) was -0.26.

On to TTGAATTTCATCACTATTGATA, for which the sensor-assay potency score (higher = more potent) was -0.279.

TTGATTCTTCTGTCAAACTTGT yielded a sensor-assay potency score (higher = more potent) of 0.0343.

For the sequence TTGTCTACTGTAGTCAATGTGC, the sensor-assay potency score (higher = more potent) is -0.32.

TTGCAGACAAACAAGGTTGTAC gave a sensor-assay potency score (higher = more potent) of 0.163.

On to TTGAATTTGCTGCAGACACAGC, for which the sensor-assay potency score (higher = more potent) was -0.876.

TTAACCATATTCCAGAGCCTGC: the sensor-assay potency score (higher = more potent) was -1.49.

In the case of TTTGCTTTAATCAACAGCCACG, the sensor-assay potency score (higher = more potent) was -1.11.

As for TACCAGACATCTAACATCCCAG, the sensor-assay potency score (higher = more potent) was -0.395.

As for TTCTGGAGCAACACCAACGAAG, the sensor-assay potency score (higher = more potent) is -0.95.
